Assay outcomes: PubChem, several laboratories
MBD2 inh = blocks human MBD2 binding to methylated DNA | Q9UBB5 | TR-FRET, MBD2 binding to methylated oligonucleotide | inhibition, % at 4.4 µM | 0.31% of 370,000 active | AID 686964; in the data active means inhibition above about 13%
Target sequence (Q9UBB5 whole entry, looked up): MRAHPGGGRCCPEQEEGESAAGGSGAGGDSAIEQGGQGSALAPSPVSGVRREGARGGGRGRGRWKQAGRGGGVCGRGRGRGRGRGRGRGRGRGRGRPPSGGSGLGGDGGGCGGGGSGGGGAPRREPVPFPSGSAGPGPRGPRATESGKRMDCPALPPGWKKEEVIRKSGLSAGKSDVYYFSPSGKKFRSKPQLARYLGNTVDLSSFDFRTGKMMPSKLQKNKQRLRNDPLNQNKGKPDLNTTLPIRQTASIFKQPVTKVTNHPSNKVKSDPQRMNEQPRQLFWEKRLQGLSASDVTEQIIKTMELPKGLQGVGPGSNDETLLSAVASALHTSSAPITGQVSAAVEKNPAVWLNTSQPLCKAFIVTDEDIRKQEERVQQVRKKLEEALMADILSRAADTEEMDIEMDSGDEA
PG9 Ab binder = small molecules binding HIV-1 gp120 antibody PG9. TR-FRET gp120-PG9 antibody binding. inhibition, % at 6.7 µM. 0.43% of 360,000 active. AID 624416; in the data active means inhibition above about 8.5%
UHRF1 MBD2 ctr = UHRF1 methyl-DNA binding inhibition; Q96T88; UHRF1 binding to methylated oligo, TR-FRET; inhibition, % at 4.4 µM; 0.75% of 370,000 active; in the data active means inhibition above about 21%;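 further: UHRF1 SRA domain binding a hemimethylated CpG hairpin DNA probe; 0% = median of test compound wells and 100% = reference inhibitor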
LEDGF integ inh = blocks HIV-1 LEDGF/p75-dependent DNA integration. 0.64% of 370,000 active. inhibition, % at 3.7 µM. AID 743269. TR-FRET IN-LEDGF/p75 DNA integration, Eu/Cy5;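 active means inhibition above the screen-wide mean plus 3 SD, cut at about 13% in these data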;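 further: signal is the Cy5 over europium emission ratio at 671 and 618 nm; 0% = plate median of compound wells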
DNMT1 inh = blocks human DNA methyltransferase DNMT1; P26358; DNMT1 molecular beacon, Hinp1I cleavage, fluorescence; inhibition (reported as % activation of signal), % at 10 µM; 0.83% of 360,000 active; AID 588458; in the data active means inhibition above about 50%
rCAG binder = binds r(CAG) RNA repeats | r(CAG) RNA repeat, TO-PRO-1 dye displacement fluorescence | inhibition, % at 3 µM | 1.3% of 370,000 active | AID 651821;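 active means inhibition above the plate cutoff, the mean of all test compounds on that plate plus 3 SD, cut at about 35% in these data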;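 further: 0% = DMSO alone and 100% = 100 µM mitoxantrone as full dye displacement; higher means more dye released from RNA so lower well fluorescence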
* marks the source's active call; other numbers are inactive results; nt = not tested or not shown. In the library only some 3.5% were active in any assay of this set; here they are far more common.

SMILES | MBD2 inh | PG9 Ab binder | UHRF1 MBD2 ctr | LEDGF integ inh | DNMT1 inh | rCAG binder
O=C(CN1CCCCCCC1)Nc1cc(Cl)cc(Cl)c1 | -5 | 0 | 57* | 4 | 4 | -3
CCCCn1c(N)c(N(CCOC)C(=O)COC(=O)Cc2cccc(OC)c2)c(=O)[nH]c1=O | -1 | 2 | 5 | -1 | -1 | -6
COc1ccc(NC(=O)C2Cc3c(-c4ccccc4Oc4ccccc4)ccnc3O2)cc1OC (stereo not given) | -2 | 1 | 0 | -1 | -8 | 9
CCOC(=O)c1ccc2ncc(C(=O)OCC)c(NCCCN3CCOCC3)c2c1 | 2 | 0 | 6 | -5 | 3 | -11
CC1CCC2(CCC(=O)N2CCCO)CC1 (stereo not given) | 2 | nt | 0 | -1 | nt | 1
COc1ccc(CN2CN3Cc4cc(OC)ccc4C3CS2(=O)=O)cc1 (stereo not given) | -2 | nt | -1 | -4 | nt | 5
CCN(CCNCC(O)COCc1ccc(Cl)cc1)c1cccc(C)c1 (stereo not given) | -4 | -2 | 29* | 2 | 0 | -4
CC(C)CN(C(=O)COC(=O)c1ccc([N+](=O)[O-])s1)c1c(N)n(Cc2ccccc2)c(=O)[nH]c1=O | 7 | -4 | 0 | 0 | 56* | 6
COc1ccccc1Cc1c(C(C)(C)C)nc2c3ccccc3ccn12 | 6 | -2 | 23* | 2 | -1 | 5
O=[N+]([O-])c1cc(Br)ccc1NS(=O)(=O)c1ccccc1 | 5 | 1 | 0 | -3 | -7 | 13
C#Cc1ccc(NC(=O)C2(C)CCN2C(=O)C/C=C/c2ccccc2)cc1 (stereo not given) | 6 | 1 | 0 | -5 | -13 | 5
O=C(N=Nc1c(O)[nH]c2ccc(F)cc12)c1ccc(NS(=O)(=O)c2cccs2)cc1 | 6 | 0 | -1 | -5 | 48 | 5
COc1cc(F)cc(-c2ccc3c(c2)c(-c2cccs2)c(-c2cc(OC)cc(OC)c2)n3C)c1 | -7 | -3 | -2 | -1 | -2 | 10
Cc1cccc(C(C(=O)NC2CCCC2)N(C(=O)c2csnn2)C2CC2)c1 (stereo not given) | 1 | -3 | -4 | 0 | 1 | -5
Nc1ccc(O)c2c1C(=O)c1ccccc1C2=O | 12 | -20 | 19 | 5 | 89* | 24
CC(=O)c1ccc(NC(=O)[C@@]2(CC(=O)O)CC(/C=C/c3ccccc3)=NO2)cc1 | -2 | -1 | 54* | -2 | 0 | 14
O=C(COc1ccc(/C=N/NC(=O)c2cc3ccccc3o2)cc1Cl)Nc1ccccc1 | nt | nt | nt | nt | 71* | nt
CCOC(=O)[C@]12CCCC=C1N(Cc1ccc3c(c1)OCO3)C(=O)[C@H](CC(=O)NCCC(C)C)C2 | 0 | -1 | 0 | 0 | nt | 2
O=S(=O)(Nc1cc(Sc2ncn[nH]2)c(O)c2ccccc12)c1ccccc1 | -4 | -4 | 11 | 34* | 24 | 22
CC1(C(=O)Nc2cccc(C#N)c2)CCN1C(=O)C/C=C/c1ccccc1 (stereo not given) | -8 | 0 | 24* | 1 | -1 | 7
Cn1nc(C(C)(C)C)cc1C(=O)N1CCCCC1c1cc(C(=O)Nc2ccccc2)no1 (stereo not given) | 6 | -1 | -1 | 0 | 4 | 2
Cn1cnnc1SCC(=O)Nc1ncc([N+](=O)[O-])s1 | 3 | -2 | 5 | 2 | 84* | 16
COc1ccc(/C=C(\CC(=O)O)c2nc3ccccc3s2)cc1O | 2 | -2 | -2 | -3 | -1 | 15
COc1ccc(N)c2c1C(=O)c1ccccc1C2=O | -9 | -46 | -14 | -3 | -2 | 26
COC(=O)Cc1ccc(NC(=O)c2ccc3c(c2)C(=O)N(Cc2ccco2)C3=O)cc1 | -6 | 2 | 1 | -1 | 4 | 5
SMILES | MBD2 inh | PG9 Ab binder | UHRF1 MBD2 ctr | LEDGF integ inh | DNMT1 inh | rCAG binder
O=C(CCl)Oc1ccc2occ(C(=O)c3cccs3)c2c1 | 13 | -1 | 29* | 12 | 7 | 0
COc1ccc(CCC(=O)Nc2c(-c3ccc(N(C)C)cc3)[nH][nH]c2=O)cc1 | 12 | -4 | 17 | 28* | 58* | 15
CC(C)c1ccc(-c2nc(N3CCCCC3)[nH]c(=O)c2C#N)cc1 | -1 | 0 | 0 | 0 | 4 | 3
CN(C(=O)COC(=O)c1ccc(=O)n(Cc2ccccc2)n1)C1CCCCC1 | -1 | -1 | 12 | -1 | 6 | -10
CCc1ccc(O)c(N=Cc2ccccc2O)c1 | -4 | -4 | 32* | 3 | -3 | 7
COC(=O)CCC(=O)N1C2=NC3=C(C(=O)N(Cc4ccc5c(c4)OCO5)C3=O)C3N(C)c4ccccc4[C@]23C[C@H]1CO (stereo not given in full) | 5 | nt | 0 | 5 | nt | 14
COc1ccc(C(=O)OCCN2CCN(C3CN(Cc4cn(Cc5cccc(C)c5)nn4)S(=O)(=O)C3)CC2)cc1OC (stereo not given) | 10 | nt | 14 | -5 | nt | 3
CCCCOC(=O)Nc1ccc(S(=O)(=O)Nc2nccs2)cc1 | -5 | 1 | -1 | 3 | -2 | 8
C[C@H]1O[C@@H](n2cc(F)c(=O)[nH]c2=O)[C@H](O)[C@@H]1O | 12 | -2 | 4 | 0 | 0 | 0
Cc1ccc(C)n1Cc1ccc(C(=O)O)cc1 | nt | nt | nt | nt | 106* | nt
COC(=O)C[C@@H]1OC[C@H](CO)N1S(=O)(=O)c1ccc(C)cc1 | 1 | 1 | 1 | 4 | nt | 3
O=C(/C=C/c1ccccc1)NCCS(=O)(=O)N1CCN(c2ccc(F)cc2)CC1 | -3 | 0 | -4 | 3 | 0 | -1
N#Cc1csc(CCNC(=O)c2ccccc2)n1 | 2 | -2 | 1 | 1 | -2 | 2
COc1cc(NC(=O)C2CCCN(S(=O)(=O)c3cccc4cccnc34)C2)cc(OC)c1 (stereo not given) | 3 | nt | 0 | 0 | nt | 5
COc1ccc(N2CCN(c3ccc4nnc(CCC(=O)Nc5ccc(C)cc5)n4n3)CC2)cc1 | 4 | -2 | 21* | 0 | -6 | 2
CCc1cc2c(nc1CC)CCCN2Cc1ccccc1C(F)(F)F | -7 | 1 | -1 | 10 | nt | 5
Cc1ccc(-n2c(-c3nn(C)cc3Cl)n[nH]c2=S)cc1 | 3 | 1 | 21* | 1 | 3 | 0
COc1ccc(NC(=O)CN(C)C(=O)c2cc3c(s2)CCC3)cc1 | nt | nt | nt | nt | 97* | nt
N/C(=N\N=Cc1ccc2c(c1)OCO2)NN=Cc1ccc2c(c1)OCO2 | -5 | 1 | 2 | 43* | 3 | 11
CCC(Sc1nc2ncnc(N)c2[nH]1)C(=O)O (stereo not given) | 2 | 0 | 21* | 0 | 2 | -1
O=C(Nc1nnc(CSCc2ccccc2F)s1)c1cccc([N+](=O)[O-])c1 | 0 | 0 | -4 | -4 | 3 | 46*
O=C(CC1Sc2ccccc2NC1=O)NCc1ccc(Cl)cc1 (stereo not given) | -2 | 0 | 28* | -2 | -1 | -3
CN(C)c1cccc(N(C)C)c1CNC(=O)NC(=O)c1c(F)cccc1F | 1 | -2 | 28* | -1 | 2 | -10
